Assay results as given in ChEMBL document CHEMBL1201862, “PubChem BioAssay data set” (2004).
In all, about 1,500 compounds went through this assay and about 140 (9.3%) were called active. How the calls were made is not given here. The sample as a whole holds a higher share of actives than the screen did.

assay: false positives in methylated H4 peptide AlphaScreen detection – biochemical, cherry-picked samples, artefact control for NSD2 inhibitor project, dose response (AID 1053174);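 further: actives lower the AlphaScreen signal from the preloaded product and count as artifacts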

Compound | AbsAC35
CCN(CC)c1ccc(CN2CC=C(c3ccc(F)cc3)CC2)cc1 | 15.3 µM (active)
CN(c1ccc(O)cc1)c1ccc([N+](=O)[O-])c2nonc12 | 15.7 µM (active)
CCCCN1C(=O)/C(=C/C=C/c2ccco2)C(=O)NC1=S | 10.6 µM (active)
OCC[n+]1c2ccccc2nc2ccc(N3CCOCC3)cc21 | 15.8 µM (active)
N/C(=N\N=C/c1ccc(-c2ccc(O)c(C(=O)O)c2)o1)N[N+](=O)[O-] | 19.7 µM (active)
CC[n+]1c(-c2ccccc2)c2cc(N)ccc2c2ccc(N)cc21 | 21.9 µM (active)
CN(C)c1ccc(/C=C/c2cc[n+](C)c3ccccc23)cc1 | 10.6 µM (active)
CCCCCCCSc1cc(OC)c(CCNC)cc1OC | 14.6 µM (active)
CN(C)c1ccc(CN2CC=C(c3ccc(F)cc3)CC2)cc1 | 15.5 µM (active)
